The values that follow come from PubChem BioAssay (NCATS).

SMILES strings stand for the structures. Inconclusive results are not listed. A number with no mark means an inactive call. Active and inactive are the calls of the source. Calls follow the shape of the dose curve; as a rule, active = well fitted cell-killing curve with a large enough effect; inconclusive = small, poorly fitted or top-dose-only effect; inactive = flat fitted curve, though single readings scatter.
% is scaled to controls: 0 for no effect and ±100 for the full control effect; potency is read from the fitted curve at half-maximal effect.

This test can be described thus: qHTS of pediatric cancer cell lines to identify multiple opportunities for drug repurposing: Primary screen for Rh18 cells (AID 1347102). Also: nearly all actives have a fitted effect of over 65% in size. As to conditions: Rh18 rhabdomyosarcoma viability, CellTiter-Glo luminescence, 48 h; series mostly up to 46 µM; activity change, negative = cytotoxic: at the top concentration. The text has this: Drug repurposing or repositioning has been offered as a strategy for drug development in oncology programs. This approach has special potential for childhood cancers and other rare or orphan diseases, where the expected return on new drug development has been a disincentive to pharmaceuticals.
In this project we exploit the poly-pharmacology of drugs to discover new indications via phenotypic screening of a panel of 19 well-characterized cell lines derived from solid tumors seen in children and adolescents. The goal is to identify approved drugs with previously unrecognized anticancer properties that has the potential to reveal new mechanisms and biological processes involved in carcinogenesis or drug resistance. We employed a titration-based paradigm (quantitative high-throughput screening or qHTS), where all compounds were tested at multiple concentrations for their effect on cell viability. Concentration-response curves (CRCs) were derived directly from the primary screen, and both potency and efficacy values were used to identify compounds with robust bioactivity profiles. We screened the NIH Chemical Genomics Center (NCGC) Pharmaceutical Collection (NPC) and Mechanism Interrogation Plate (MIPE) small molecule collections of approved and investigational compounds against these cell lines; and measured metabolically active cells after 48 hours of compound treatment as a proxy for cell viability.
Assay Submitter: Nathalia J. Martinez, National Center for Advancing Translational Sciences, National Institutes of Health, Rockville, MD, USA; email: natalia.martinez@nih.gov
[1] Shen, M et al. Quantitative high-throughput phenotypic screening of pediatric cancer cell lines identifies multiple opportunities for drug repurposing. Oncotarget 2017 Dec 19;9(4):4758-4772. PMID 29435139.
The cells were obtained from University of North Carolina (UNC), Pediatric Preclinical Testing Program (PPT), and Coriell Institute (CI).
qHTS cell viability assay:
Cells were assayed in growth media at a density of 500-1,000 cells/well. Five microliters of cells were dispensed into 1,536-well, white, solid-bottom, TC-treated plates (Greiner Bio One) using a multidrop dispenser and incubated at 37 degrees C, 5% CO2, under a humidified atmosphere for 5 hours. Twenty-three nanoliters of compounds and controls (neutral control DMSO or positive control bortezomib at final concentration of 2.3 µM) were subsequently transferred by Kalypsys pintool. For primary screens, the MIPE collection was tested at 11-point dilutions (final concentrations range from 0.78 nM to 46 µM) and the NPC collection at 8-point dilutions (final concentrations range from 0.59 nM to 46 µM). Compounds tested in follow-up screens were assayed at 11-point dilutions. Cells were incubated for 48 hours, followed by addition of 3 µL of CellTiter-Glo (Promega). After a 15 min incubation at room temperature, samples were analyzed for luminescence intensity using a ViewLux High-throughput CCD imager equipped with clear filters.
For the compound `Cc1cnc(CNC(=O)c2c(=O)c3ccc(N4CCCN(C)CC4)nc3n3c2sc2ccccc23)cn1`, the “activity change, negative = cytotoxic” value was 2.18% [at 16.1 µM].

On to `O=C(O)C1=NC(C(=O)O)CC(C=CN2c3cc(O)c(OC4OC(CO)C(O)C(O)C4O)cc3CC2C(=O)O)=C1` (stereo not given), for which the “activity change, negative = cytotoxic” value is 24.8%. In the case of `CCCCCOC(=O)Nc1nc(=O)n([C@@H]2O[C@H](C)[C@@H](O)C2O)cc1F` (stereo not given in full), the “activity change, negative = cytotoxic” value was -2.09%. Turning to `CC(NCCc1ccc(O)cc1)C(O)c1ccc(O)cc1` (stereo not given), the “activity change, negative = cytotoxic” value is 5.3%.

For the compound `CC(C)CN(C[C@H](O)[C@H](Cc1ccccc1)NC(=O)O[C@H]1CCOC1)S(=O)(=O)c1ccc(N)cc1`, the “activity change, negative = cytotoxic” value was -10.2%.

Consider `CC1(C)C(N(O)C(=O)Nc2ccc(Cl)cc2)N(c2ccc(Cl)cc2)C(=O)N1CC(=O)NN=CC=Cc1ccc([N+](=O)[O-])o1` (stereo not given), for which the Potency is 20.9 µM (active). Take `C[C@H](c1ccc(F)cc1CCCC(=O)O)N(c1cc(F)ccc1F)S(=O)(=O)c1ccc(Cl)cc1`: the “activity change, negative = cytotoxic” value was -14.3%.

Turning to `O=C(c1ccc(C=Cc2n[nH]c3ccccc23)cc1)N1CCNCC1`, the “activity change, negative = cytotoxic” value is 5.17%. In the case of `Cn1c(=O)c(Oc2ccc(F)cc2F)cc2cnc(NC3CCOCC3)nc21`, the “activity change, negative = cytotoxic” value is -19.9%. Turning to `CN(C)CCOc1ccc(-c2nc(-c3ccc4c(c3)CCC4=NO)c(-c3ccncc3)[nH]2)cc1`, the Potency was 23.5 µM (active). On to `Cc1ccc(C2=Nc3ccc(Cl)cc3OC2)cc1`, for which the “activity change, negative = cytotoxic” value was 10.7%. On to `O=C1CCCC(=O)C1C(=O)c1ccc(C(F)(F)F)cc1[N+](=O)[O-]`, for which the “activity change, negative = cytotoxic” value is 0.457%. On to `N#Cc1c(N(CC(=O)O)CC(=O)O)sc(C(=O)O)c1CC(=O)O`, for which the “activity change, negative = cytotoxic” value is -15.9%. Consider `O=S(=O)(NCCNCC=Cc1ccc(Br)cc1)c1cccc2cnccc12`, for which the Potency was 16.6 µM (active). On to `CNC(=O)[C@H](Cc1ccccc1)NC(=O)[C@H](CC(C)C)[C@H](CSc1cccs1)C(=O)NO`, for which the “activity change, negative = cytotoxic” value is -9.67%. As for `Cc1cc(NC(=O)Nc2ccc(N(C)C)cc2)c2cc(F)cc(F)c2n1`, the “activity change, negative = cytotoxic” value is 9.8%. With `CCC(=C(CC)c1ccc(O)cc1)c1ccc(O)cc1`, the “activity change, negative = cytotoxic” value is -24.9%. Take `C#CCN(C)CC1=Cc2ccccc2Oc2ccccc21`: the “activity change, negative = cytotoxic” value is -28%. For the compound `CO[C@H]1/C=C\O[C@@]2(C)Oc3c(C)c(O)c4c(O)c(c(C=NN5CCN(C6CCCC6)CC5)c(O)c4c3C2=O)NC(=O)C(C)=CC=C[C@H](C)[C@H](O)[C@@H](C)[C@@H](O)[C@@H](C)[C@H](OC(C)=O)[C@H]1C`, the Potency was 0.118 µM (active). In the case of `CN1CC(=O)N2C(Cc3c([nH]c4ccccc34)[C@H]2c2ccc3c(c2)OCO3)C1=O` (stereo not given in full), the “activity change, negative = cytotoxic” value is -15.6%.

As to `COc1ccc(-c2oc3c(CC=C(C)C)c(O)cc(O)c3c(=O)c2O)cc1`, the “activity change, negative = cytotoxic” value is 8.2%.

With `CCN(CCO)CCCOc1ccc2c(Nc3cc(CC(=O)Nc4cccc(F)c4)[nH]n3)ncnc2c1`, the “activity change, negative = cytotoxic” value is 3.82%. On the same count and under the same terms, to `O=C(O)CCNc1cc(N2CCc3ccccc3CC2)nc(-c2ccccn2)n1` belongs 15.4%; to `Oc1ccc(C=Cc2cc(O)cc(O)c2)cc1`, -20.2%; to `COc1cc2ncnc(Nc3cc(Br)c(O)c(Br)c3)c2cc1OC`, -16.7%.

For the compound `CCNC(=O)c1noc(-c2cc(C(C)C)c(O)cc2O)c1-c1ccc(CN2CCOCC2)cc1`, the Potency is 0.0935 µM (active). With `COc1cc([C@H]2Oc3cc([C@H]4Oc5cc(O)cc(O)c5C(=O)[C@H]4O)ccc3O[C@H]2CO)ccc1O`, the “activity change, negative = cytotoxic” value is -19.5%. For the compound `CN(C)c1nc(Cc2ccc(NC(=O)c3ccc(C(F)(F)F)cc3)cc2)nc(N(C)C)c1CC(=O)O`, the “activity change, negative = cytotoxic” value was 14.7%. On to `C[C@H]1COC2=C1C(=O)C(=O)c1c2ccc2c1CCCC2(C)C`, for which the “activity change, negative = cytotoxic” value was -24.1%. With `COc1nc(C)cnc1NS(=O)(=O)c1cccnc1-c1ccc(-c2nnco2)cc1`, the “activity change, negative = cytotoxic” value was 4.1%. Consider `CC(C)=CCCC(C)=CCCC(C)=CCCC(C)=CCCC(C)=CCCC(C)=CCCC(C)=CCCC(C)=CCCC(C)=CCO`, for which the “activity change, negative = cytotoxic” value is 18.8%.

With `O=c1[nH]c(=O)n([C@H]2C[C@@H](O)[C@@H](CO)O2)cc1C(F)(F)F`, the “activity change, negative = cytotoxic” value is -6.35%. Same read-out and setting: to `CC(C)(C)c1nc(-c2cccc(NS(=O)(=O)c3c(F)cccc3F)c2F)c(-c2ccnc(N)n2)s1` belongs 25.9%. For the compound `COc1cc2nccc(Oc3ccc(NC(=O)Nc4cc(C)on4)c(Cl)c3)c2cc1OC`, the Potency is 18.7 µM (active). For the compound `c1ccc(CNc2nc(N3CCOc4ccccc43)nc3c2CCCC3)cc1`, the “activity change, negative = cytotoxic” value was 3%. As to `COC(=O)N1CCN(Cc2cccc(NC(=O)Nc3ccc(C)nc3)c2F)CC1`, the “activity change, negative = cytotoxic” value was 2.13%.

As to `CN1CCN(c2ncc(-c3cc(Cl)cc(Cl)c3Cl)c(N)n2)CC1`, the “activity change, negative = cytotoxic” value was -10.8%. As for `CCCCCCOC(=O)N=C(N)c1ccc(NCc2nc3cc(C(=O)N(CCC(=O)OCC)c4ccccn4)ccc3n2C)cc1`, the “activity change, negative = cytotoxic” value is 1.68%. As for `C[C@]12CCC3=C4CCC(=O)C=C4CC[C@@H]3[C@H]1CC[C@@]2(O)CC#N`, the “activity change, negative = cytotoxic” value was 9.03%. On the same count and under the same terms, to `CC[C@H](NC(=O)[C@H](C)NC)C(=O)N1C[C@@H](O)C[C@H]1Cc1c(-c2[nH]c3cc(F)ccc3c2C[C@H]2C[C@H](O)CN2C(=O)[C@H](CC)NC(=O)[C@H](C)NC)[nH]c2cc(F)ccc12` belongs -20.3%.
